Source: PubChem BioAssay (Tox21)
Results filed as inconclusive are left out. The source made the active and inactive calls. Unless noted, calls come from the whole dose curve; as a rule, active = well fitted curve in the direction sought with a large enough effect in the repeat runs; inconclusive = weak or mixed curves; inactive = no such curve, though single readings can be large; an effect the other way counts as inactive or inconclusive.

Tests used:
[1] = qHTS assay for small molecule agonists of the p53 signaling pathway (AID 651631; calls by dose curve; note: nearly all actives have a fitted effect of over 15% in size)
In short: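 HCT-116 p53RE-bla reporter line, 16 h compound treatment at 37 °C, then fluorescence after 2 h with B/G FRET substrate.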

[2] = qHTS assay for small molecules that induce genotoxicity in human embryonic kidney cells expressing luciferase-tagged ATAD5 (AID 651632); note: nearly all actives have a fitted effect of over 15% in size
In short: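 Increased luciferase signal from ATAD5-tagged reporter cells indicates DNA-damage-driven ATAD5 induction. HEK293T cells are treated for 16 hr at 37C before detection with Amplite.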

[3] = qHTS assay for small molecule agonists of the p53 signaling pathway - cell viability (AID 651633; calls by dose curve;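 note: p53RE-bla HCT reporter cells with a stable beta-lactamase p53 reporter; series mostly up to about 83 µM; nearly all actives have a fitted effect of over 30% in size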)
In short: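 p53RE-bla cells, seeded at 4,000 per well and rested 5 h at 37 C/5% CO2, received compounds in DMSO for 16 h at 37 C. CellTiter-Glo was then added, and luminescence was read after 30 min at room temperature to gauge cytotoxicity.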

[4] = qHTS assay for small molecules that induce genotoxicity in human embryonic kidney cells expressing luciferase-tagged ATAD5 - cell viability (AID 651634; calls by dose curve; note: nearly all actives have a fitted effect of over 25% in size)
In short: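 Cytotoxicity counterscreen in HEK293T cells bearing an ATAD5-luciferase reporter: live-cell protease activity measured by CellTiter-Fluor fluorescence after 15.5 hr compound exposure.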

[5] = qHTS assay for small molecule disruptors of the mitochondrial membrane potential - cell viability (AID 720634; calls by dose curve;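 note: human HepG2 liver cancer cells; series mostly up to about 83 µM; nearly all actives have a fitted effect of over 20% in size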)
In short: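 After overnight attachment at 37 C, HepG2 cells received compound or DMSO vehicle for 1 hr. Viability is then taken from ATP-driven luminescence following a 30 min room-temperature CellTiter-Glo step.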

[6] = qHTS assay for small molecule disruptors of the mitochondrial membrane potential (AID 720635)
In short: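 HepG2 cells (2,000/well) attached overnight at 37C, then took compound for 1 hr at 37C, 5% CO2. Mito-MPS dye was added for 30 min; fluorescence was read at 490/535 nm (monomers) and 540/590 nm (aggregates).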

[7] = qHTS assay to test for compound auto fluorescence at 590 nm (red) in HepG2 cells (AID 720674)
In short: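 Rose Bengal sodium served as the red fluorophore standard. HepG2 monolayers (overnight attachment, MEM with 10% FBS) were exposed to test compounds for 1 hr at 37 C and read at Ex 540/Em 590 nm.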

[8] = qHTS assay to test for compound auto fluorescence at 535 nm (green) in HepG2 cells (AID 720675)
[9] = qHTS assay to test for compound auto fluorescence at 460 nm (blue) in HEK293 cells (AID 720678)
In short: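 Measured: blue fluorescence (Ex 405/Em 460 nm) of compound-treated HEK293 cells, incubated overnight at 37C with 5% CO2 and scaled to triamterene equivalents.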

[10] = qHTS assay to test for compound auto fluorescence at 590 nm (red) in HEK293 cells (AID 720679)
In short: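 Using HEK293 cells at 2,000 per well, the screen added 23 nL of each compound after cell attachment and incubated overnight (37C, 5% CO2). The plate reader then captured red-label fluorescence, Ex/Em 540/590nm.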
% is set by controls: 0 for no effect and ±100 for the full control effect.

Nc1ccncc1N
inactive: Potency [1] | Potency [2] | Potency [3] | Potency [4] | outcome [5] | Potency [6] | outcome [7] | outcome [8] | outcome [9] | outcome [10]

CC(=O)Oc1cccc(C)c1
inactive: Potency [1] | Potency [2] | Potency [3] | Potency [4] | outcome [5] | Potency [6] | outcome [7] | outcome [8] | outcome [9] | outcome [10]

C=CN1CCCCCC1=O
inactive: Potency [1] | Potency [2] | Potency [3] | Potency [4] | outcome [5] | Potency [6] | outcome [7] | outcome [8] | outcome [9] | outcome [10]

CN(C)C(=O)Oc1cccc([N+](C)(C)C)c1
inactive: Potency [1] | Potency [2] | Potency [3] | Potency [4] | outcome [5] | outcome [7] | outcome [8] | outcome [9] | outcome [10]

CC1=CC(=O)[C@H]2C[C@@H]1C2(C)C
inactive: Potency [1] | Potency [2] | Potency [3] | Potency [4] | outcome [5] | outcome [7] | outcome [8] | outcome [9] | outcome [10]

C[N+](C)(CCOc1ccccc1)Cc1cccs1
inactive: Potency [1] | Potency [2] | Potency [3] | Potency [4] | outcome [5] | outcome [7] | outcome [8] | outcome [9] | outcome [10]

COc1cc(C(=O)NCc2ccc(OCCN(C)C)cc2)cc(OC)c1OC
inactive: Potency [1] | Potency [2] | Potency [3] | Potency [4] | outcome [5] | Potency [6] | fluorescence, relative to Rose Bengal [7] 1.14% [at 18.6 µM] | fluorescence, % of fluorescein control [8] 0.0603% [at 18.6 µM] | fluorescence, % of triamterene [9] -0.345% [at 18.6 µM] | fluorescence, % of fluorescent control [10] -0.334% [at 18.6 µM]

CC(C#N)(CCC(=O)O)N=NC(C)(C#N)CCC(=O)O (stereo not drawn)
inactive: Potency [1] | Potency [2] | Potency [3] | Potency [4] | outcome [5] | outcome [7] | outcome [8] | outcome [9] | outcome [10]

CCN1CCOCC1
inactive: Potency [1] | Potency [2] | Potency [3] | Potency [4] | outcome [5] | Potency [6] | outcome [7] | outcome [8] | outcome [9] | outcome [10]

NCCCC[C@H](N[C@@H](CCc1ccccc1)C(=O)O)C(=O)N1CCC[C@H]1C(=O)O
inactive: Potency [1] | Potency [2] | Potency [3] | Potency [4] | outcome [5] | Potency [6] | fluorescence, relative to Rose Bengal [7] 0.575% [at 18.6 µM] | fluorescence, % of fluorescein control [8] -0.177% [at 18.6 µM] | fluorescence, % of triamterene [9] -0.377% [at 18.6 µM] | fluorescence, % of fluorescent control [10] -0.247% [at 18.6 µM]

CN(C)[C@@H]1C(=O)C(C(=O)NCN2CCCC2)=C(O)[C@@]2(O)C(=O)C3=C(O)c4c(O)cccc4[C@@](C)(O)C3C[C@@H]12 (stereo partly drawn)
inactive: Potency [1] | Potency [2] | Potency [3] | Potency [4] | outcome [5] | Potency [6] | outcome [7] | outcome [8] | outcome [9] | outcome [10]

CCCC(C)C(=O)OCC (stereo not drawn)
inactive: Potency [1] | Potency [2] | Potency [3] | Potency [4] | outcome [5] | Potency [6] | outcome [7] | outcome [8] | outcome [9] | outcome [10]

CCCCCC(=O)OCCc1ccccc1
inactive: Potency [1] | Potency [2] | Potency [3] | Potency [4] | outcome [5] | outcome [7] | outcome [8] | outcome [9] | outcome [10]

O=C(O)CCSCCC(=O)O
inactive: Potency [1] | Potency [2] | Potency [3] | Potency [4] | outcome [5] | outcome [8] | outcome [9] | outcome [10]

C=CCOCC(O)CO (stereo not drawn)
inactive: Potency [1] | Potency [2] | Potency [3] | Potency [4] | outcome [5] | outcome [7] | outcome [8] | outcome [9] | outcome [10]

CCCCCC(C)N (stereo not drawn)
inactive: Potency [1] | Potency [2] | Potency [3] | Potency [4] | outcome [5] | outcome [7] | outcome [8] | outcome [9] | outcome [10]

CCC1C(=O)OCC1Cc1cncn1C (stereo not drawn)
inactive: Potency [1] | Potency [2] | Potency [3] | Potency [4] | outcome [5] | outcome [8] | outcome [9] | outcome [10]

CCOC(=O)C1=NOC(c2ccccc2)(c2ccccc2)C1
inactive: Potency [1] | Potency [2] | Potency [3] | Potency [4] | outcome [5] | outcome [7] | outcome [8] | outcome [9] | outcome [10]

[K+]
inactive: Potency [1] | Potency [2] | Potency [3] | Potency [4] | outcome [5] | outcome [7] | outcome [8] | outcome [9] | outcome [10]

CC(=O)Nc1ccc(OCC(O)CNC(C)C)cc1 (stereo not drawn)
inactive: Potency [1] | Potency [2] | Potency [3] | Potency [4] | outcome [5] | outcome [7] | outcome [8] | outcome [9] | outcome [10]

O=C(O)CC(C(=O)O)S(=O)(=O)O (stereo not drawn)
inactive: Potency [1] | Potency [2] | Potency [3] | Potency [4] | outcome [5] | outcome [7] | outcome [8] | outcome [9] | outcome [10]

CNCCO
inactive: Potency [1] | Potency [2] | Potency [3] | Potency [4] | outcome [5] | outcome [7] | outcome [8] | outcome [9] | outcome [10]

Cc1ccc(C(=O)c2ccc(CC(=O)O)n2C)cc1
inactive: Potency [1] | Potency [2] | Potency [3] | Potency [4] | outcome [5] | fluorescence, relative to Rose Bengal [7] 0.352% [at 18.6 µM] | fluorescence, % of fluorescein control [8] 0.0458% [at 18.6 µM] | fluorescence, % of triamterene [9] -0.184% [at 18.6 µM] | fluorescence, % of fluorescent control [10] 0.256% [at 18.6 µM]
